Experimental data taken from PubChem BioAssay (NCI).
This is part of a sample that, as a whole, favours compounds with a hit. Of some 83,000 tested, about 20% had one in any assay.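 48-hour exposure, single concentration, 96-well plates; percent growth endpoint where 0 means no net growth. Active: below 10.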 A number with no mark means an inactive call.

system: HL-60(TB) leukemia; assay: NCI-60 one-dose screen, 48 h (100 = growth as untreated, 0 = no growth, -100 = all killed); conditions: 10 µM unless noted

| Compound | growth |
| --- | --- |
| CCOC(=O)/C(C#N)=C(\C)CCc1ccccc1 | 239% |
| C/C(=N\O)[C@@H]1CC[C@]2(CO)CC[C@]3(C)[C@H](CC[C@@H]4[C@@]5(C)CCCNC(C)(C)[C@@H]5CC[C@]43C)[C@@H]12 | 95.1% |
| COc1ccc(-c2csc(C3=C(O)CN(CCCN4CCCC4=O)C3=N)n2)cc1OC | 114% |
| O=C(Cn1cccc(Nc2ccccc2)c1=O)Nc1ccccc1 | 118% |
| CCCCN(CCCC)CCCCCCCCC(O)c1cc2ccccc2c2ccccc12 (stereo unspecified) | 28.5% |
| Cc1ccc(NC(=O)Cn2nncc2CN2C(=O)CSC2=O)cc1C | 95% |
| O=C1C=CC(=O)N1c1ccc(I)cc1Cl | 97.9% |
| CCOc1cc(/C=C/C(=O)CC(=O)/C=C/c2ccc(OC(=O)CNc3nc4ccc(OC)cc4s3)c(OCC)c2)ccc1OC(=O)CNc1nc2ccc(OC)cc2s1 | 21.5% |
| O=C1CCCN1C1CCN(Cc2cc3ccccc3[nH]c2=O)c2ccccc21 (stereo unspecified) | 95.6% |
| COc1cc(/C=C/C(=O)N2CCN(C(=O)/C=C/c3cc(OC)c(OC)c(OC)c3)CC2)cc(OC)c1OC | 91.7% |
| OCCNC(=S)Nc1ccc(-c2nc(N3C[C@H]4CC[C@@H](C3)O4)c3cccn3n2)cc1 | 38.2% |
